Bioassay records from PubChem.
CD40 NFkB inh = CD40 pathway inhibition in BL2 cells. BL2 NF-kB luciferase reporter, CD40L-induced, 4 h. inhibition, % at 10 µM. 83,000 tested, 0.94% active. AID 1053188;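 active means mean inhibition of at least 50% with a set share of replicates also reaching that level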
Of the large screens only hits and unclear results are named; the others gave an inactive call; ! = not active in a repeat; [ ] = another dose, or the depositor's remark. Only a selection was taken, and hits are over-represented in it overall.

COc1ccccc1NC(=O)N1CC(=O)N2[C@H](CO)[C@@H](c3ccc(-c4cccc(C)c4)cc3)[C@@H]2C1	none
O=C(CCN1C(=O)c2ccccc2S1(=O)=O)Nc1ccc2c(c1)OCCO2	none
Cc1cc(C)c2c(N)c(C(=O)NC3CC3)sc2n1	none
O=S(=O)(c1cccc2cnccc12)N1CCNCC1	CD40 NFkB inh 53.4[25 µM]
C[C@@H]1CN([C@H](C)CO)C(=O)c2c(c3ccccc3n2C)-c2ccccc2CO[C@H]1CN(C)Cc1cccc(O)c1	none
COc1cccc(-c2ccc3c(c2)[C@H]2[C@H](CCN2C(=O)C2CCCCC2)[C@@H](CO)N3)c1	none
Cc1cc(C)c2c(N)c(C(=O)Nc3nccs3)sc2n1	CD40 NFkB inh 70
N#Cc1cccc(-c2ccc(C3[C@@H]4CN(S(=O)(=O)c5ccccc5)C[C@H]3N4)cc2)c1 (some centres undefined)	none
Fc1ccc(CN2C3CN(CC(F)(F)F)CC2C3c2ccc(Br)cc2)cc1 (centres undefined)	none
COCC(=O)N1CCCCN2[C@H](CO)[C@H](c3ccc(-c4cccc(C)c4)cc3)[C@H]2C1	none
C[C@H]1CN([C@@H](C)CO)C(=O)Cc2cc(NS(=O)(=O)c3ccc(F)cc3)ccc2O[C@H]1CN(C)Cc1ccncc1	none
COC(=O)Nc1ccc(NC(C)=O)cc1	none
CCOC(=O)c1c(-c2ccc(C)o2)csc1NC(=O)CN1CCN(CC)CC1	none
O=C1C[C@H](c2ccccc2)C(=O)N[C@@H](c2ccccc2)C/C=C\C[C@@H](c2ccccc2)N1	CD40 NFkB inh 59.9[25 µM]
c1ccc2c(c1)Sc1ccccc1-n1cnnc1-2	none
CCc1cnc(N2[C@H](C#N)[C@H](c3ccc(C#Cc4ccccc4F)cc3)[C@H]2CO)s1	CD40 NFkB inh 72.5[25 µM]
CNC[C@@H]1Oc2ccc(NS(=O)(=O)c3ccc(OC)cc3)cc2C(=O)N([C@H](C)CO)C[C@H]1C	none
Cc1ccc(C2(C)NC(=O)N(CC(=O)Nc3cccnc3Cl)C2=O)cc1 (centres undefined)	CD40 NFkB inh 26
Oc1c(C(Nc2ccccn2)c2ccccn2)ccc2cccnc12 (centres undefined)	none
O=C(Nc1ccccn1)c1ccc(-c2ccccc2)cc1	CD40 NFkB inh 113
N#Cc1ccc(-c2ccc(C3[C@@H]4CN(C(=O)C5CC5)C[C@H]3N4)cc2)cc1 (some centres undefined)	CD40 NFkB inh 63.0!
CCN1[C@H](C(=O)N(C)C)[C@@H](CO)[C@@H]2Cn3c(ccc(-c4cccc(C(=O)N(C)C)c4)c3=O)[C@@H]21	none
C[C@@H]1CCCCO[C@@H](CN(C)S(=O)(=O)c2ccc(F)cc2)[C@H](C)CN([C@@H](C)CO)C(=O)c2cc(NS(=O)(=O)c3ccc(F)cc3)ccc2O1	none
COC(=O)c1ccc(CSc2cc(C)c3ccccc3n2)o1	CD40 NFkB inh 66
CCc1cnc(N2[C@H](C#N)[C@H](c3ccc(C#Cc4ccccc4F)cc3)[C@@H]2CO)s1	none
C[C@H]1CN([C@@H](C)CO)C(=O)CCCn2nncc2CO[C@H]1CN(C)Cc1ccc2c(c1)OCCN2C	none
C[C@@H]1CCCCO[C@H](CN(C)S(=O)(=O)c2ccc(F)cc2)[C@H](C)CN([C@H](C)CO)C(=O)c2cc(NS(C)(=O)=O)ccc2O1	none
CC1(c2ccc(OC(F)F)cc2)NC(=O)N(CC(=O)Nc2cccnc2Cl)C1=O (centres undefined)	none
CC(=O)Nc1ccc2c(c1)CC(=O)N(C)C[C@@H](C)[C@H](CN(C)S(C)(=O)=O)O2	none
CC(=O)Nc1ccc2c(c1)C(=O)N(C)C[C@H](C)[C@H](CN(C)C(C)=O)O2	none
Cc1cc(C(=O)CN2C(=O)c3ccccc3S2(=O)=O)c(C)n1CC1CCCO1 (centres undefined)	none
CCN1C(=O)c2ccccc2Sc2ccc(C(=O)NCCCN3CCCCC3)cc21	none
N#C[C@@H]1[C@@H](c2ccc(C3=CCCCC3)cc2)[C@H](CO)N1C(=O)CN1CCOCC1	none
Cc1ccc(S(=O)(=O)N(C)C[C@@H]2OCCCC[C@@H](C)Oc3ccc(NS(=O)(=O)c4ccc(F)cc4)cc3C(=O)N([C@@H](C)CO)C[C@H]2C)cc1	none
CC1(C)CC(=Cc2ccccc2[N+](=O)[O-])C(=O)c2ccccc21	none
C[C@@H]1CN([C@H](C)CO)C(=O)c2ccccc2-c2ccccc2CO[C@@H]1CN(C)Cc1ccc(C(=O)O)cc1	none
O=C(NCCc1ccccc1)c1ccc2nccnc2c1	CD40 NFkB inh 72
Cc1ccc(S(=O)(=O)N2C[C@@H]3N[C@H](C2)C3c2ccc(-c3cccc(C#N)c3)cc2)cc1 (some centres undefined)	none
O=C(CN1CCN(Cc2ccccc2Cl)C1=O)NC1CCCCCCC1	none
O=C1N[C@@H](c2ccccc2)COCc2cn(nn2)CC[C@@H](Cc2ccc(C(F)(F)F)cc2)C(=O)N[C@@H](c2ccccc2)COCc2cn(nn2)CC[C@H]1Cc1ccc(C(F)(F)F)cc1	none
N#C[C@@H]1[C@H](c2ccc(C3=CCCCC3)cc2)[C@H](CO)N1C(=O)CN1CCOCC1	none
O=[N+]([O-])c1cccc(/C=C/c2ccccn2)c1	none
Cc1cccc(-c2ccc(C3[C@@H]4CN(C(=O)C5CCC5)C[C@H]3N4)cc2)c1 (some centres undefined)	none
